# Experimental data reported in the supplement of paper PMC6522484.
# ± gives the standard deviation of the averaged measurements.
# System: DLD1
# Assay: TCF/Wnt firefly luciferase reporter signal relative to plate median (fraction of plate median); higher = higher Wnt reporter signal
# Details: 10 µM; treatment time 24 h; reporter: 7TFP
# Outline: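 Colorectal cancer cell lines carrying stably transduced lentiviral TCF/Wnt firefly luciferase reporters (7TFP or TCF4/Wnt) were plated in 384-well plates and treated 24 h later with kinase inhibitor library compounds at a final 10 µM for 24 h. Firefly luciferase or CellTiterGlo luminescence was read on parallel plates with a Tecan F500 reader. Signals were normalised per well to the plate median in webcellHTS2 (additive, no log transformation), and values are the mean of two independent replicates.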
row,SMILES,TCF/Wnt firefly luciferase reporter signal
1,O=C(O)c1ccc(Nc2ncc3c(n2)-c2ccc(Cl)cc2C(c2c(F)cccc2F)=NC3)cc1,1.1 ± 0.19
2,O=C(c1ccc(/C=C/c2n[nH]c3ccccc23)cc1)N1CCNCC1,1.26 ± 0.6
3,Cc1[nH]c(/C=C2\C(=O)Nc3ccc(S(=O)(=O)N(C)c4cccc(Cl)c4)cc32)c(C)c1C(=O)N1CCN(C)CC1,0.858 ± 0.37
4,Nc1cc(C(F)(F)F)c(-c2cc(N3CCOCC3)nc(N3CCOCC3)n2)cn1,0.383 ± 0.085
5,COC(=O)Nc1ccc(-c2nc(N3CCOCC3)c3cnn(C4CCN(Cc5cccnc5)CC4)c3n2)cc1,0.372 ± 0.064
6,Fc1cc(-c2cccc3ncc(-c4cnn(C5CCNCC5)c4)nc23)cc(F)c1CN1CCOCC1,1.04 ± 0.19
7,COCC(=O)NC/C=C/c1ccc2ncnc(Nc3ccc(Oc4ccc(C)nc4)c(C)c3)c2c1,1.18 ± 0.064
8,COc1cc2ncnc(Nc3cccc(Br)c3)c2cc1OC,0.631 ± 0.37
9,Nc1ccc(-c2ccc3ncc4ccc(=O)n(-c5cccc(C(F)(F)F)c5)c4c3c2)cn1 [Torin 2],0.355 ± 0.027
10,Oc1cccc(-c2nc(N3CCOCC3)c3oc4ncccc4c3n2)c1,0.717 ± 0.061
11,Cc1cccc(-c2[nH]c(C(C)(C)C)nc2-c2ccc3nccnc3c2)n1,1.1 ± 0.042
12,Cc1ncc(-c2ccnc(Nc3ccc(S(C)(=O)=O)cc3)n2)n1C(C)C,0.499 ± 0.026
13,CN1CCN(c2nc(C3=C(c4c[nH]c5ccccc45)C(=O)NC3=O)c3ccccc3n2)CC1 [Sotrastaurin (AEB071)],1.54 ± 0.05
14,C[C@@H](N)[C@H]1CC[C@H](C(=O)Nc2ccncc2)CC1,1.22 ± 0.092
15,CC(C)(C)c1cc(/C=C(\C#N)C(N)=S)cc(C(C)(C)C)c1O [Tyrphostin AG 879 (AG 879)],0.707 ± 0.12
16,c1cncc(CN2CCC(n3ncc4c(N5CCOCC5)nc(-c5ccc6[nH]ccc6c5)nc43)CC2)c1,0.532 ± 0.025
17,CCS(=O)(=O)c1cccc(-c2cc(C(=O)NC3CCN(C)CC3)c(C)c3[nH]c4ncc(C)cc4c23)c1,1.25 ± 0.078
18,COC(=O)c1ccc2c(C(=Nc3ccc(N(C)C(=O)CN4CCN(C)CC4)cc3)c3ccccc3)c(O)[nH]c2c1 [BIBF1120 (Vargatef)],1.35 ± 0.035
19,C#Cc1cccc(Nc2ncnc3cc(OCCOC)c(OCCO)cc23)c1 [OSI-420 (Desmethyl Erlotinib)],0.826 ± 0.023
20,Cc1csc(-c2nnc(Nc3ccc(Oc4ncccc4-c4ccnc(N)n4)cc3)c3ccccc23)c1,1.08 ± 0.11

row,SMILES,TCF/Wnt firefly luciferase reporter signal
1,CCc1cc(Nc2nccc(-c3c(-c4ccc(OC)c(C(=O)Nc5c(F)cccc5F)c4)nc4ccccn34)n2)c(OC)cc1N1CCC(N2CCN(S(C)(=O)=O)CC2)CC1,0.939 ± 0.035
2,CN1CCN(c2ccc3nc(-c4c(N)c5c(F)cccc5[nH]c4=O)[nH]c3c2)CC1 [Dovitinib (TKI-258)],1.26 ± 0.23
3,c1ccc2c(-c3cnn4cc(-c5ccc(N6CCNCC6)cc5)cnc34)ccnc2c1,1.02 ± 0.014
4,O=C1NC(=O)/C(=C\c2ccc3nccnc3c2)S1,1.38 ± 0.05
5,COc1cc2nccc(Oc3ccc(NC(=O)NC4CC4)c(Cl)c3)c2cc1C(N)=O [E7080 (Lenvatinib)],1.44 ± 0.078
6,CC(C)(C)c1cnc(CSc2cnc(NC(=O)C3CCNCC3)s2)o1,0.462 ± 0.047
7,CCS(=O)(=O)Nc1ccc2c(c1)/C(=C(/Nc1ccc(CN3CCCCC3)cc1)c1ccccc1)C(=O)N2 [Hesperadin],0.765 ± 0.36
8,CNC(=O)c1cc(Oc2ccc(NC(=O)Nc3ccc(Cl)c(C(F)(F)F)c3)c(F)c2)ccn1 [Regorafenib (BAY 73-4506)],0.816 ± 0.21
9,CCc1cc2c(cc1N1CCC(N3CCOCC3)CC1)C(C)(C)c1[nH]c3cc(C#N)ccc3c1C2=O,1.08 ± 0.078
10,CCC[C@H](NC(=O)/C(C#N)=C/c1cccc(Br)n1)c1ccccc1,0.0449 ± 0.0065
11,COc1cc2c(Nc3ccc(NC(=O)c4ccccc4)cc3)ncnc2cc1OCCCN1CCOCC1,1.13 ± 0.085
12,O=C(NOCC(O)CO)c1cc(Br)c(F)c(F)c1Nc1ccc(I)cc1F (stereo not given),1.72 ± 0.38
13,O=C(NC1CCNCC1)c1n[nH]cc1NC(=O)c1c(Cl)cccc1Cl,0.517 ± 0.1
14,CC[C@H](Nc1ncnc2[nH]cnc12)c1nc2cccc(F)c2c(=O)n1-c1ccccc1,0.977 ± 0.089
15,C=CC(=O)Nc1ccc2ncnc(Nc3ccc(OCc4cccc(F)c4)c(Cl)c3)c2c1,0.691 ± 0.0099
16,COc1ccc(COc2cc3oc(=O)c4cc(C(C)O)ccc4c3cc2OC)cc1 (stereo not given) [Palomid 529],1.1 ± 0.021
17,O=C(Nc1c[nH]nc1-c1nc2ccc(CN3CCOCC3)cc2[nH]1)NC1CC1,0.865 ± 0.018
18,CCCCCCCCCCCCc1ccc(S(=O)(=O)Nc2nncs2)cc1,0.981 ± 0.041
19,O=C1NC(=O)C(c2ccccc2[N+](=O)[O-])=C1Nc1ccc(O)c(Cl)c1,1.63 ± 0.24
20,CNC(=O)c1cc(Oc2ccc(NC(=O)Nc3cc(C(C)(C)C)nn3-c3ccc4ncccc4c3)c(F)c2)ccn1 [DCC-2036 (Rebastinib)],0.817 ± 0.021
